Laboratory results reported in PubChem BioAssay AID1159580 (chemical genetic matrix, 2015).
“And” between values parts separate entries of the source, which are not always exact repeats. Identical values can stand only once. Hit rate of the full screen: of about 5,500 compounds, about 2,000 (36%) were called active. Not shown: some 18% with an inconclusive outcome. Rule as the data show it: active = normalized growth mostly below about 0.91 (no sharp cut-off); inconclusive = no clear call, values can overlap the other calls; inactive = mostly above about 0.92. The list shows a part of the results.

Assay: chemical genetic growth profiling, strain panel (AID 1159580);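 also: tested at 20 µM; growth read once vehicle control cultures reached saturation at 30 °C; 1 = growth at the plate median or of vehicle wells; lower values mean less growth of the strain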
Settings: growth OD

Measured: normalized growth

COCCOC(=O)C1=C(C)NC(C)=C(C(=O)OC(C)C)C1c1cccc([N+](=O)[O-])c1 (stereo unspecified)
inactive: S. cerevisiae deletion strains, locus YJR075W, strain HOC1, stronger effect = lower value 1.01 | S. cerevisiae deletion strains, locus YKL009W, strain mrt4, stronger effect = lower value 0.967 | S. cerevisiae deletion strains, locus YKL068W, stronger effect = lower value 1 | S. cerevisiae deletion strains, locus YKL085W, strain MDH1 (second series), stronger effect = lower value 0.986 | S. cerevisiae deletion strains, locus YKL085W, strain MDH1, stronger effect = lower value 0.986 | S. cerevisiae deletion strains, locus YKL160W, strain elf1, stronger effect = lower value 1.02 | S. cerevisiae deletion strains, locus YKL190W, strain CNB1, stronger effect = lower value 0.997 | S. cerevisiae deletion strains, locus YKR001C, strain vps1, stronger effect = lower value 1.01 | S. cerevisiae deletion strains, locus YKR026C, strain gcn3, stronger effect = lower value 1.01 | S. cerevisiae deletion strains, locus YKR091W, strain srl3, stronger effect = lower value 0.995 | S. cerevisiae deletion strains, locus YLL001W, strain dnm1, stronger effect = lower value 1.01 | S. cerevisiae deletion strains, locus YLL026W, stronger effect = lower value 1 | S. cerevisiae deletion strains, locus YLL041C, strain sdh2, stronger effect = lower value 1.01 | S. cerevisiae deletion strains, locus YLR027C, strain aat2, stronger effect = lower value 1 | S. cerevisiae deletion strains, locus YLR039C, strain RIC1, stronger effect = lower value 1.02 | S. cerevisiae deletion strains, locus YLR058C, strain SHM2, stronger effect = lower value 1 | S. cerevisiae deletion strains, locus YLR102C, strain apc9, stronger effect = lower value 1.02 | S. cerevisiae deletion strains, locus YLR113W, strain HOG1, stronger effect = lower value 0.954 | S. cerevisiae deletion strains, locus YLR221C, strain rsa3, stronger effect = lower value 1 | S. cerevisiae deletion strains, locus YLR258W, strain gsy2, stronger effect = lower value 1.01 | S. cerevisiae deletion strains, locus YLR262C, strain YPT6 (second series), stronger effect = lower value 0.988 | S. cerevisiae deletion strains, locus YLR262C, strain YPT6, stronger effect = lower value 1.05 | S. cerevisiae deletion strains, locus YLR268W, strain sec22, stronger effect = lower value 0.993 | S. cerevisiae deletion strains, locus YLR320W, strain mms22, stronger effect = lower value 0.984 | S. cerevisiae deletion strains, locus YLR330W, strain CHS5, stronger effect = lower value 1.01 | S. cerevisiae deletion strains, locus YLR342W, strain FKS1 (second series), stronger effect = lower value 1.01 | S. cerevisiae deletion strains, locus YLR342W, strain FKS1, stronger effect = lower value 1.02 | S. cerevisiae deletion strains, locus YLR357W, strain rsc2, stronger effect = lower value 1.02 | S. cerevisiae deletion strains, locus YLR370C, strain arc18, stronger effect = lower value 1 | S. cerevisiae deletion strains, locus YLR371W, strain rom2, stronger effect = lower value 1.01 | S. cerevisiae deletion strains, locus YLR384C, strain iki3, stronger effect = lower value 1.02 | S. cerevisiae deletion strains, locus YLR418C, strain cdc73, stronger effect = lower value 0.974 | S. cerevisiae deletion strains, locus YML016C, strain PPZ1, stronger effect = lower value 1 | S. cerevisiae deletion strains, locus YML032C, strain rad52, stronger effect = lower value 1.01 | S. cerevisiae deletion strains, locus YML120C, strain ndi1, stronger effect = lower value 1.03 | S. cerevisiae deletion strains, locus YML124C, strain tub3, stronger effect = lower value 1.01 | S. cerevisiae deletion strains, locus YMR058W, strain fet3, stronger effect = lower value 1.02 | S. cerevisiae deletion strains, locus YMR078C, strain ctf18, stronger effect = lower value 1.02 | S. cerevisiae deletion strains, locus YMR125W, strain sto1, stronger effect = lower value 1.06 | S. cerevisiae deletion strains, locus YMR129W, stronger effect = lower value 1.01 | S. cerevisiae deletion strains, locus YMR205C, strain PFK2, stronger effect = lower value 0.979 | S. cerevisiae deletion strains, locus YMR223W, strain ubp8, stronger effect = lower value 1.01 | S. cerevisiae deletion strains, locus YMR231W, strain pep5, stronger effect = lower value 1.01 | S. cerevisiae deletion strains, locus YMR263W, strain SAP30, stronger effect = lower value 1 and 1.01 | S. cerevisiae deletion strains, locus YMR307W, strain GAS1, stronger effect = lower value 1.02 and 1.01 | S. cerevisiae deletion strains, locus YNL067W, strain RPL9B, stronger effect = lower value 0.997 | S. cerevisiae deletion strains, locus YNL071W, strain lat1, stronger effect = lower value 0.998 | S. cerevisiae deletion strains, locus YNL128W, strain TEP1, stronger effect = lower value 1.01 | S. cerevisiae deletion strains, locus YNL153C, strain GIM3, stronger effect = lower value 1 | S. cerevisiae deletion strains, locus YNL175C, strain NOP13, stronger effect = lower value 0.962 | S. cerevisiae deletion strains, locus YNL183C, strain NPR1, stronger effect = lower value 0.93 | S. cerevisiae deletion strains, locus YNL197C, strain WHI3, stronger effect = lower value 0.99 | S. cerevisiae deletion strains, locus YNL209W, strain ssb2, stronger effect = lower value 1 | S. cerevisiae deletion strains, locus YNL224C, strain SQS1, stronger effect = lower value 1.01 | S. cerevisiae deletion strains, locus YNL233W, strain BNI4, stronger effect = lower value 1 | S. cerevisiae deletion strains, locus YNL248C, strain rpa49, stronger effect = lower value 1.03 | S. cerevisiae deletion strains, locus YNL250W, strain rad50, stronger effect = lower value 1.02 | S. cerevisiae deletion strains, locus YNL271C, strain bni1, stronger effect = lower value 1.01 | S. cerevisiae deletion strains, locus YNL298W, strain CLA4, stronger effect = lower value 1 | S. cerevisiae deletion strains, locus YNL307C, strain MCK1, stronger effect = lower value 1.01 | S. cerevisiae deletion strains, locus YNL322C, strain KRE1 (second series), stronger effect = lower value 1 | S. cerevisiae deletion strains, locus YNL322C, strain KRE1, stronger effect = lower value 1.01 | S. cerevisiae deletion strains, locus YNR049C, strain mso1, stronger effect = lower value 0.993 | S. cerevisiae deletion strains, locus YNR052C, strain pop2, stronger effect = lower value 1.01 | S. cerevisiae deletion strains, locus YOL006C, strain TOP1, stronger effect = lower value 1.01 | S. cerevisiae deletion strains, locus YOL012C, strain htz1 1.04 | S. cerevisiae deletion strains, locus YOL147C, strain pex11, stronger effect = lower value 1.01 | S. cerevisiae deletion strains, locus YOR001W, strain rrp6, stronger effect = lower value 1 | S. cerevisiae deletion strains, locus YOR061W, strain CKA2, stronger effect = lower value 0.999 | S. cerevisiae deletion strains, locus YOR069W, strain VPS5, stronger effect = lower value 1.01 | S. cerevisiae deletion strains, locus YOR070C, strain gyp1, stronger effect = lower value 1.02 | S. cerevisiae deletion strains, locus YOR080W, strain dia2, stronger effect = lower value 1.01 | S. cerevisiae deletion strains, locus YOR083W, strain WHI5 (second series), stronger effect = lower value 0.986 | S. cerevisiae deletion strains, locus YOR083W, strain WHI5, stronger effect = lower value 0.974 | S. cerevisiae deletion strains, locus YOR106W, strain vam3, stronger effect = lower value 1 | S. cerevisiae deletion strains, locus YOR136W, strain idh2, stronger effect = lower value 1.01 | S. cerevisiae deletion strains, locus YOR144C, strain elg1, stronger effect = lower value 1.01 | S. cerevisiae deletion strains, locus YOR184W, strain ser1, stronger effect = lower value 1.01 | S. cerevisiae deletion strains, locus YOR231W, strain MKK1, stronger effect = lower value 0.935 | S. cerevisiae deletion strains, locus YOR265W, strain rbl2, stronger effect = lower value 0.999 | S. cerevisiae deletion strains, locus YOR270C, strain vph1, stronger effect = lower value 0.92 | S. cerevisiae deletion strains, locus YOR290C, strain snf2, stronger effect = lower value 1.03 | S. cerevisiae deletion strains, locus YOR316C, strain cot1, stronger effect = lower value 1.01 | S. cerevisiae deletion strains, locus YPL051W, strain arl3, stronger effect = lower value 1.01 | S. cerevisiae deletion strains, locus YPL055C, strain LGE1, stronger effect = lower value 1 and 1.02 | S. cerevisiae deletion strains, locus YPL078C, strain atp4, stronger effect = lower value 1.03 | S. cerevisiae deletion strains, locus YPL106C, strain sse1, stronger effect = lower value 1.08 | S. cerevisiae deletion strains, locus YPL240C, strain hsp82, stronger effect = lower value 1.02 | S. cerevisiae deletion strains, locus YPL241C, strain CIN2, stronger effect = lower value 0.985 | S. cerevisiae deletion strains, locus YPL256C, strain CLN2, stronger effect = lower value 0.955 | S. cerevisiae deletion strains, locus YPR119W, strain clb2, stronger effect = lower value 1.01 | S. cerevisiae deletion strains, locus YPR141C, strain kar3, stronger effect = lower value 1.02 | S. cerevisiae deletion strains, locus YPR163C, strain tif3, stronger effect = lower value 1.01 | S. cerevisiae deletion strains, locus YPR167C, strain met16, stronger effect = lower value 1.01 | S. cerevisiae deletion strains, strain wtn01, stronger effect = lower value 1 | S. cerevisiae strains, strain wild type, stronger effect = lower value 1
